# Only some compounds are listed: those with a hit (about 2.6% of all), similar ones and a draw of the others.
# A3G deaminase: APOBEC3G (human) deaminase inhibition; recombinant A3G, ssDNA deamination FAM/TAMRA fluorescence; inhibition, % at 20 µM; 330,000 tested, 0.28% active;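 active = inhibition of at least 40% at 20 µM, with no more than 30% in the related APOBEC3A deaminase screen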;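 also: plate controls were DMSO wells with A3G for no effect and wells lacking A3G enzyme for full effect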
# eIF4H inh: inhibitors of RNA binding by human eIF4H; Q15056; eIF4H fluorescence polarization binding assay; inhibition, % at 35 µM; 290,000 tested, 0.94% active;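 also: calls also rest on retests at 20 µM and on dose response follow-up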
# PHOSPHO1 inh: blocks human PHOSPHO1 phosphatase activity. Q8TCT1. inhibition, % at 13.3 µM. 290,000 tested, 1.1% active. recombinant PHOSPHO1, absorbance phosphatase assay; in the data active = inhibition above about 60%
# Target sequence (Q8TCT1 whole entry, looked up): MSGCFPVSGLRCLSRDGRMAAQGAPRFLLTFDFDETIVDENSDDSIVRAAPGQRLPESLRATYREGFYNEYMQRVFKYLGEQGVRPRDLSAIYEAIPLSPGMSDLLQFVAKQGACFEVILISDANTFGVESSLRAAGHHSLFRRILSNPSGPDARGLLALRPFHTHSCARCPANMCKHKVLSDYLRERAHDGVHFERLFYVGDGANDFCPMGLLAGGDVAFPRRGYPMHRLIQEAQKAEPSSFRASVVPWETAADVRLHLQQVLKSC
# PABP1 MLLE inh: blocks PAM2 peptide binding to the PABP1 MLLE domain; 360,000 tested, 0.36% active; P11940; inhibition, % at 20 µM; GST-MLLE / FITC-PAM2 fluorescence polarization; in the data active = inhibition above about 35%, passing the limit was not always enough;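 also: plate controls were DMSO wells with GST-MLLE for no effect and wells lacking GST-MLLE protein for full effect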
# APOBEC3A inh: blocks human APOBEC3A ssDNA deamination. AID 493011. inhibition, % at 20 µM. recombinant A3A, FAM/TAMRA ssDNA deamination fluorescence. 330,000 tested, 0.41% active. P31941;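 active = at least 40% inhibition at 20 µM here, with at most 30% in a related deaminase screen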;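 also: plate controls were A3A with DMSO for no effect and wells lacking A3A enzyme for full effect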
# Target sequence (P31941 whole entry, looked up): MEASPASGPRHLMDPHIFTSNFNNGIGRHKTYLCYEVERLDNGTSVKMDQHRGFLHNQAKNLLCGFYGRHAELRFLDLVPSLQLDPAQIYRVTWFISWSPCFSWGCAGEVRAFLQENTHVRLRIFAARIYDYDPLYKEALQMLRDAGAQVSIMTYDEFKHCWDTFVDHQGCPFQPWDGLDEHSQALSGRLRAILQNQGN
# PABP polyA inh: PABP-poly(A) binding inhibition; calls only at 35 µM; P11940; 290,000 tested, 1% active; AID 2014; PABP-poly(A) RNA binding, fluorescence polarization;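 also: calls also rest on retests at 20 µM and on dose response follow-up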
# * = called active by the depositor; i = inactive; ? = inconclusive; . = no result given; + = active, no number. Unless noted, no rule for the calls is given here.
SMILES,A3G deaminase,eIF4H inh,PHOSPHO1 inh,PABP1 MLLE inh,APOBEC3A inh,PABP polyA inh
Cc1ccccc1N=Cc1cc2c(cc1[N+](=O)[O-])OCO2,-0.2,96.0,-14.1,15.1,-2.3,+
[O-]/C(=C(\C(=S)Nc1cccc2ccccc12)[n+]1ccccc1)c1ccc2c(c1)OCCO2,-5.9,6.2,84.8*,15.2,-3.8,i
Cc1c(C(=O)NCc2ccc3c(c2)cc(C)n3C)cccc1[N+](=O)[O-],-2.6,19.1,1.3,47.5*,-0.7,i
CN(C(=O)CSc1ncnc2ccccc12)C1CCCCC1,-8.1,.,.,-3.0,0.3,.
CCn1cc(C(=O)Nc2ccccc2)c(=O)c2ccc(C)nc21,-7.7,10.2,3.4,.,-7.9,i
O=C(Cn1nnc(-c2cc(C(F)(F)F)cc(C(F)(F)F)c2)n1)NNC(=S)Nc1ccc(Cl)cc1,-2.1,14.0,46.4,41.2*,-2.3,i
CC(Oc1ccc2c(-c3ccccc3)cc(=O)oc2c1)C(=O)NC(Cc1c[nH]c2ccc(O)cc12)C(=O)O (centres undefined),-4.7,85.8*,7.9,-9.2,0.6,+
CCCCNS(=O)(=O)c1ccc2nc(SCC(=O)Nc3ccccc3)[nH]c2c1,-9.7,3.3,-9.2,-93.8,-1.8,i
Cn1c(=O)c2c(-c3ccccc3)n(-c3ccc(N)cc3)cc2n(C)c1=O,.,.,.,56.9*,.,.
CCc1cccc2cc3c(N)c(C(=O)Nc4ccc(S(=O)(=O)N5CCCC5)cc4)sc3nc12,.,5.3,-2.4,8.0,.,i
CCNC(=O)C1(C)CCN1CCS(=O)(=O)c1ccc(C)cc1 (centres undefined),.,.,.,1.3,.,.
O=C(O)COn1c(-c2ccccc2)nc2ccc([N+](=O)[O-])cc21,24.8,104.3,42.1,34.1,28.9,+
O=C(N=Nc1c(O)[nH]c2ccc([N+](=O)[O-])cc12)c1ccccc1Cl,-6.3,57.5,55.2,-17.5,-0.7,+
C=CCNc1sc(C(=O)c2ccc(Br)s2)c(N)c1C#N,-2.7,6.7,81.6*,-21.3,0.3,i
O=C(CCCOc1ccccc1)N1CCN(S(=O)(=O)c2ccc(Cl)cc2)CC1,7.8,.,.,11.7,0.2,.
CCOC(=O)C1CCN(c2ncnc3cc(OC)c(OC)cc23)CC1,-7.4,-1.9,41.8,0.1,-3.8,i
C[C@H](CO)N1C[C@H](C)[C@@H](CN(C)S(=O)(=O)c2ccc(C#N)cc2)OCc2cnnn2CCCC1=O,.,.,.,-7.6,.,.
CC(NS(=O)(=O)c1ccc(NC(=O)N2CCCCC2)cc1)c1ccccc1 (centres undefined),-4.9,-3.9,.,-2.9,-1.4,i
Cc1cccc(NC(=S)N(CCCN2CCOCC2)Cc2ccco2)c1,-9.6,9.0,-9.8,-41.5,1.1,i
COc1ccc(NC(=O)NCc2ccc3c(c2)OCO3)cc1OC,-4.7,7.4,36.4,-3.7,-3.6,i
O=[N+]([O-])c1ccc2nc(-c3ccc(Cl)cc3)n(OCc3ccccc3)c2c1,-4.5,-14.5,62.2*,5.2,-3.6,i
CCN(CC)c1nc2cc(OC)ccc2cc1C#N,-2.4,?,-0.5,-8.9,0.1,+
CC(C)COC(=O)c1ccc2c(c1O)C(=O)c1ccccc1C2=O,0.5,-3.0,80.4*,-7.7,3.3,i
CC(CS(=O)(=O)c1cccc2cccnc12)N1CCCCC1 (centres undefined),-4.7,53.1*,1.8,30.6,-2.7,+
CC(=O)N1CCN(C(=S)c2ccc(N(C)C)cc2)CC1,20.3,4.6,89.7*,29.3,-0.1,i
SMILES,A3G deaminase,eIF4H inh,PHOSPHO1 inh,PABP1 MLLE inh,APOBEC3A inh,PABP polyA inh
CNC(=O)COC(=O)c1cc(-c2ccco2)nc2ccccc12,33.2,73.7*,-2.1,-4.7,51.8,+
O=C1C=CC(=Nc2cccc3c2C(=O)c2ccccc2-3)O1,.,.,.,56.3*,.,.
Cc1cc(NC(=O)CSc2nc3cc(Cl)ccc3c(=O)n2C(C)C)no1,-3.7,.,.,-9.9,3.2,.
CC1(c2ccc3noc(-c4ccccc4)c3c2)OCCO1,0.1,-1.8,1.0,-7.4,-0.7,i
Cc1ccc(N2C(=O)/C(=C\c3ccco3)SC2=S)cc1,4.6,77.4*,-94.1,8.6,17.0,+
COc1cccc(CC2(CO)CCCN(Cc3sc(N4CCCC4)nc3Cl)C2)c1 (centres undefined),-6.9,55.9*,31.1,28.1,-3.2,+
COCCN(C(=O)/C=C/c1ccccc1)c1nnc(-c2cccnc2)s1,-3.2,51.5,36.5,-13.5,-1.3,+
Brc1csc(C=Nc2ccc3c(c2)OCCOCCOCCOCCO3)c1,-7.8,32.3,-11.9,6.9,-8.6,i
O=C(O)c1ccc(-n2cccc2/C=C2/SC(=O)N(CC(=O)N3CCCC3)C2=O)cc1,84.6,83.7*,22.8,6.1,96.3,+
COc1ccc(CCn2ccc(O)c(Cc3c(F)cccc3Cl)c2=O)cc1OC,-6.7,0.7,17.9,14.0,-0.7,i
CCCCOc1ccc(C2CCC(C(C)=O)C(C)C2)cc1 (centres undefined),-5.9,-13.8,33.4,-5.4,0.2,i
Cn1c(N)c(C(=O)COC(=O)c2cc(-c3ccco3)nc3ccccc23)c(=O)n(C)c1=O,18.4,?,-11.1,6.2,15.6,+
O=C(NCc1ccccc1)C1CCN(c2nc(-c3ccccc3)nc3c2CCC3)CC1,-5.8,-2.5,56.2,-11.0,-0.3,i
CCN(CC)c1ccc(NC(=O)CN2CCN(S(=O)(=O)c3cc(Cl)ccc3OC)CC2)cc1,5.7,19.3,93.0*,11.2,7.5,i
O=C(O)c1ccc(C(=O)Nc2cccc(NC(=O)C3CCCO3)c2)cc1 (centres undefined),-3.0,-3.5,6.8,5.2,0.6,i
Cc1ccc(NCCC#N)cc1C,-12.7,-0.2,3.9,7.4,-8.1,i
CCCCC(O)(CCCC)C(=O)N/N=C(\C)c1ccc(Cl)cc1,-6.3,84.4*,24.0,-3.6,3.0,+
COc1ccc(C)cc1NC(=O)CCNS(=O)(=O)c1cccc(C(F)(F)F)c1,-8.4,-4.1,6.5,-0.4,-1.1,i
O=C(NCc1cccnc1)Nc1cccc(Cl)c1Cl,-2.2,2.0,31.3,4.7,-0.7,i
CCOc1cc(C#N)ccc1OCC(=O)NNC(=O)CC1CCS(=O)(=O)C1 (centres undefined),-8.3,.,.,6.7,-4.4,.
CC1CN(C(=O)CSc2nnc(-c3ccccc3)o2)CC(C)O1 (centres undefined),-6.4,1.5,-0.6,-36.8,8.9,i
COCCn1nnnc1CN(Cc1cc2cc(OC)c(OC)cc2[nH]c1=O)C1CCCC1,-0.9,51.3*,33.3,4.6,-17.8,+
